# Source: PubChem BioAssay (Tox21)
# Values without a mark were called inactive. The source made the active and inactive calls. Calls come from the whole dose curve; as a rule, active = well fitted curve in the direction sought with a large enough effect in the repeat runs; inconclusive = weak or mixed curves; inactive = flat fitted curve, though single readings scatter.
# Test: qHTS assay to test for compound auto fluorescence at 590 nm (red) in HEK293 cells (AID 720679)
# Details: red autofluorescence 540/590 nm; series mostly up to 91.3 µM
# Outline: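 Each well held 2,000 HEK293 cells in medium containing 10% dialyzed FBS. Following 4-5 hr attachment at 37C, 23 nL test compound or DMSO was added; plates sat overnight, and red fluorescence (540/590nm) was recorded.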
# % is set by controls: 0 for no effect and ±100 for the full control effect.
SMILES,outcome,"fluorescence, % of fluorescent control"
CCC1(CCC(C)C)C(=O)NC(=O)NC1=O,inactive,–
C=CCN1C[C@H](C)N([C@H](c2ccc(C(=O)N(CC)CC)cc2)c2cccc(OC)c2)C[C@H]1C,inactive,–
O=C(NC(=O)c1cc(F)c(F)cc1Cl)Nc1cc(F)ccc1N1CCC(C(=O)O)CC1,inactive,–
[Cl-].[Cl-].[Hg+2],inactive,–
CC(=O)OC(c1ccccc1)C(Cl)(Cl)Cl (stereo not drawn),inactive,–
Cc1ncc(C[n+]2csc(CCO)c2C)c(N)n1,inactive,–
CN1CC[C@]23c4c5ccc(O)c4O[C@H]2[C@@H](O)C=C[C@H]3[C@H]1C5,inactive,–
Nc1c(Br)cc(Br)c2c1C(=O)c1ccccc1C2=O,–,-0.009% [at 18.6 µM]
CCC(C)(C)O,inactive,–
CC(C)(C)N(NC(=O)c1ccc(Cl)cc1)C(=O)c1ccccc1,inactive,–
O=[N+]([O-])c1cc(Cl)c(Cl)cc1Cl,inactive,–
CN(C)c1ccc(N=O)cc1,inactive,–
CC1(C)[C@H](C(=O)O[C@H](C#N)c2cccc(Oc3ccccc3)c2)[C@@H]1C=C(Br)Br,inactive,–
CC(=O)NNc1ccccc1,inactive,–
CCCN(CCOc1c(Cl)cc(Cl)cc1Cl)C(=O)n1ccnc1,inactive,–
Nc1ccccc1C(=O)OCCc1ccccc1,inactive,–
O=C(O)COc1cc(Cl)c(Cl)cc1Cl,inactive,–
NP(N)(=O)NC(=O)c1ccc(F)cc1,inactive,–
CN1C(=O)CN=C(c2ccccc2)c2cc([N+](=O)[O-])ccc21,inactive,–

SMILES,outcome,"fluorescence, % of fluorescent control"
O=S(=O)(c1ccccc1)c1ccccc1,inactive,–
CCNC(=O)NC(=O)/C(C#N)=N/OC,inactive,–
O=C(O)CCCOc1ccc(Cl)cc1Cl,inactive,–
C[Si](Cn1cncn1)(c1ccc(F)cc1)c1ccc(F)cc1,inactive,–
C[C@]12C=CC3=C4CCC(=O)C=C4CC[C@H]3[C@@H]1CC[C@@H]2O,inactive,–
FC(Cl)(Cl)C(F)(Cl)Cl,inactive,–
O=C(O)C(F)(F)C(F)(F)C(F)(F)C(F)(F)C(F)(F)C(F)(F)C(F)(F)C(F)(F)F,inactive,–
CCC1(C2=NCCN2)Cc2ccccc2O1 (stereo not drawn),inactive,–
O=C(O)C(O)C(O)C(=O)O (stereo not drawn),inactive,–
Nc1ccc2c(c1)Cc1ccccc1-2,inactive,–
CC(Oc1cc(Cl)c(Cl)cc1Cl)C(=O)O (stereo not drawn),inactive,–
CN1C[C@H](C(=O)N[C@]2(C)O[C@@]3(O)[C@@H]4CCCN4C(=O)[C@H](Cc4ccccc4)N3C2=O)C=C2c3cccc4[nH]cc(c34)C[C@H]21,inactive,–
C=C(C)C(=O)OCCCCOC(=O)C(=C)C,inactive,–
Cc1ccc(N)c(C)c1,inactive,–
COP(=O)(OC)OC(Br)C(Cl)(Cl)Br (stereo not drawn),inactive,–
CC[N+]1(CCOC(=O)C(O)(c2ccccc2)c2ccccc2)CCCCC1,inactive,–
O=CC=O,inactive,–
C[CH2][Hg][S]c1ccccc1C(=O)O,inactive,–
O=P(OCC(Br)CBr)(OCC(Br)CBr)OCC(Br)CBr (stereo not drawn),inactive,–
